{"source": "PubChem BioAssay", "key": {"[1]": {"assay": "A549 cell viability effects, profiling panel, calcein-AM fluorescence, 48 h, basal (AID 1162); note: test concentration not given here", "details": "higher = more signal"}, "[2]": {"assay": "adipocyte viability effects, profiling panel, cell-based, 3T3-L1 adipocytes, calcein-AM fluorescence, 48 h, basal (AID 1163); note: test concentration not given here", "details": "3T3-L1 adipocytes viability, higher = more signal"}, "[3]": {"assay": "HepG2 cell viability effects, profiling panel, calcein-AM fluorescence, 48 h, basal (AID 1164); note: test concentration not given here", "details": "higher = more signal"}, "[4]": {"assay": "MM1S cell viability effects, profiling panel, calcein-AM fluorescence, 48 h, basal (AID 1165);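 note: viability of MM1S multiple myeloma cells under basal unstimulated conditions; test concentration not given here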", "details": "higher = more signal"}, "[5]": {"assay": "basal RPMI8226 viability, no added stimulus, profiling panel, cell-based, calcein-AM fluorescence, 48 h, PK04 Diversity Set (AID 1166);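 note: cells grown under basal conditions without added stimulus; test concentration not given here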", "details": "RPMI8226 myeloma viability, higher = more signal"}, "[6]": {"assay": "basal HepG2 mitochondrial membrane potential changes, profiling panel, cell-based, JC-1 fluorescence, 24 h, 100 nL compound (AID 1167); note: test concentration not given here", "details": "higher = more signal"}, "[7]": {"assay": "basal 3T3-L1 adipocyte mitochondrial potential changes, profiling panel, cell-based, JC-1 fluorescence, 3T3-L1 adipocytes, 24 h, 100 nL compound (AID 1168); note: test concentration not given here", "details": "JC-1 mitochondrial fluorescence, higher = more signal, called active from +8 up or from −8 down"}, "[8]": {"assay": "basal RPMI8226 mitochondrial membrane potential changes, profiling panel, cell-based, JC-1 fluorescence, 24 h, 100 nL compound (AID 1169); note: test concentration not given here", "details": "RPMI8226 myeloma, JC-1 mitochondrial potential fluorescence, higher = more signal"}, "[9]": {"assay": "basal MM1S mitochondrial membrane potential changes, profiling panel, cell-based, JC-1 fluorescence, 24 h, 100 nL compound (AID 1170); note: test concentration not given here", "details": "higher = more signal"}, "[10]": {"assay": "A549 lung cancer cell viability effects, profiling panel, resazurin fluorescence, 24 h, PK04 Diversity Set (AID 1171); note: test concentration not given here", "details": "higher = more signal, called active from +8 up or from −8 down"}, "[11]": {"assay": "HepG2 liver cancer cell viability effects, profiling panel, resazurin fluorescence, 24 h, PK04 Diversity Set (AID 1172); note: test concentration not given here", "details": "higher = more signal"}, "[12]": {"assay": "basal S. cerevisiae growth modulation, no modifier, primary screen, OD600, strain BY4716, 24 h, basal condition (AID 1173)", "details": "OD600, 24 h, higher = more signal, called active from +8 up or from −8 down"}, "[13]": {"assay": "MM1S myeloma cell viability, profiling panel, resazurin fluorescence, basal, 24 h, PK04 Diversity Set (AID 1174);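 note: MM1S multiple myeloma cell line; test concentration not given here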", "details": "higher = more signal, called active from +8 up or from −8 down"}, "[14]": {"biological_target": "Dihydroorotate dehydrogenase (quinone), mitochondrial (Plasmodium falciparum (isolate 3D7)) (UniProt Q08210)", "sequence (Q08210 whole entry, looked up)": "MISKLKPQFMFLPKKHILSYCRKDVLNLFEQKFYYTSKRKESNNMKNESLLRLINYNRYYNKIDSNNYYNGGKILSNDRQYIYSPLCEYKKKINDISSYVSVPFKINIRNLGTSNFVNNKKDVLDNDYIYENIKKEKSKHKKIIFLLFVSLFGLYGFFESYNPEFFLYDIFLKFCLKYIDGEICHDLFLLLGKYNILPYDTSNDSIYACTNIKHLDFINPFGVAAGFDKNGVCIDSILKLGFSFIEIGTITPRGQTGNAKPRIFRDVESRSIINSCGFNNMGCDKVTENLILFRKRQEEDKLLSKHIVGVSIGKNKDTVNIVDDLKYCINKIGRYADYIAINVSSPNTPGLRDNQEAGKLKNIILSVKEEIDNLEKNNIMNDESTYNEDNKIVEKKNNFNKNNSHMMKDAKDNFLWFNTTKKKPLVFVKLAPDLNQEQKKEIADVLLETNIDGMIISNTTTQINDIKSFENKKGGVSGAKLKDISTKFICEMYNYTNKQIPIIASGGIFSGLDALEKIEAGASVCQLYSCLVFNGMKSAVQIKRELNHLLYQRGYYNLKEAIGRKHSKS", "assay": "PfDHODH enzyme inhibitors, primary screen, biochemical, C-terminal His tag, absorbance 600 nm (AID 1175);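 note: recombinant parasite enzyme with a five histidine tag at its C terminus; test concentration not given here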", "details": "DCIP absorbance 600 nm, higher = more signal, called active from +8 up or from −8 down"}, "[15]": {"assay": "P. aeruginosa biofilm formation inhibitors, primary screen, strain PAO1, LB-PBS medium, absorbance 600 nm (AID 1176); note: test concentration not given here", "details": "P. aeruginosa PAO1 growth/biofilm, A600, 12 h; higher = more signal"}, "[16]": {"assay": "S. cerevisiae RM11-1a growth modifiers, primary screen, strain RM11-1a, OD600, basal, 24 h (AID 1177);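 note: cultures grown under basal conditions with no added stressor; test concentration not given here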", "details": "OD600, 24 h, higher = more signal, called active from +8 up or from −8 down"}, "[17]": {"assay": "E. coli acrAB mutant growth effects, primary screen, E. coli filamentation inducers, strain DRC39, OD650, 24 h (AID 1178);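 note: growth measured as culture turbidity by optical density at 650 nm; test concentration not given here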", "details": "higher = more signal, called active from +8 up or from −8 down"}, "[18]": {"assay": "E. coli acrAB mutant growth effects, primary screen, E. coli filamentation inducers, strain DRC39, OD650, 48 h (AID 1179);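 note: screen aims at cell division blockers that make cells filament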", "details": "E. coli DRC39 delta-acrAB growth, higher = more signal, called active from +8 up or from −8 down"}, "[19]": {"assay": "RPMI8226 myeloma cell viability, profiling panel, resazurin fluorescence, basal, 24 h, PK04 Diversity Set (AID 1180);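 note: RPMI8826 multiple myeloma cell line at 5000 cells per well; test concentration not given here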", "details": "higher = more signal"}, "[20]": {"biological_target": "E3 ubiquitin-protein ligase XIAP (Homo sapiens) (UniProt P98170)", "sequence (P98170 whole entry, looked up)": "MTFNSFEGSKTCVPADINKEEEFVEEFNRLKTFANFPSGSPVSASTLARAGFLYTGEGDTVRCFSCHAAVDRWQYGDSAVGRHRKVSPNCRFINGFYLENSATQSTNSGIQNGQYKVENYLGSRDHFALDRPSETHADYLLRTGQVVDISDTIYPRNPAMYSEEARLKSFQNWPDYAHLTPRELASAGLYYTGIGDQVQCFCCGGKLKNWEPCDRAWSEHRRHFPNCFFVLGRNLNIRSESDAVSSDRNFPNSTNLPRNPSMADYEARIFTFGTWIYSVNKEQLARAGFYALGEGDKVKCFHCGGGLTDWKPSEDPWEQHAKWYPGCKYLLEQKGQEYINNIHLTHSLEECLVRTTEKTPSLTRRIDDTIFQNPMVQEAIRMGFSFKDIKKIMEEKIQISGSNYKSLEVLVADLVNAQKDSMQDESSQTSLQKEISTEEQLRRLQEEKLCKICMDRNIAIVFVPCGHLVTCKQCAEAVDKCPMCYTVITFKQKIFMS", "assay": "XIAP binders, primary screen, biophysical, small-molecule microarray, fluorescence 635 nm (AID 1181);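 note: score merges 667 nm emission and signal to noise over triplicate slides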", "details": "small-molecule microarray binding, higher = more signal"}}, "note": "The source made the active and inactive calls. Unless noted, the rule behind the calls is not given here."}
{"smiles": "COCCOC(=O)N1C(=O)[C@@]2(c3cc(C#CCC(C(=O)OC)C(=O)OC)ccc31)[C@H](C(=O)Nc1nc3ccccc3s1)[C@H]1C(=O)O[C@H](c3ccccc3)[C@H](c3ccccc3)N1[C@@H]2c1ccc(O)cc1", "values": [{"measurement": "z-score", "setting": "[1]", "value": -0.857}, {"measurement": "z-score", "setting": "[2]", "value": 0.401}, {"measurement": "z-score", "setting": "[3]", "value": -0.277}, {"measurement": "z-score", "setting": "[4]", "value": 0.0422}, {"measurement": "z-score", "setting": "[5]", "value": -0.23}, {"measurement": "z-score", "setting": "[6]", "value": -2.45}, {"measurement": "z-score", "setting": "[7]", "value": "-2.24 (inactive)"}, {"measurement": "z-score", "setting": "[8]", "value": 0.467}, {"measurement": "z-score", "setting": "[9]", "value": 0.258}, {"measurement": "z-score", "setting": "[10]", "value": "0.677 (inactive)"}, {"measurement": "z-score", "setting": "[11]", "value": -0.218}, {"measurement": "z-score", "setting": "[12]", "value": "0.945 (inactive)"}, {"measurement": "z-score", "setting": "[13]", "value": "-0.0585 (inactive)"}, {"measurement": "composite z-score", "setting": "[14]", "value": "0.863 (inactive)"}, {"measurement": "z-score", "setting": "[15]", "value": "0.678 (inactive)"}, {"measurement": "z-score", "setting": "[16]", "value": "0.404 (inactive)"}, {"measurement": "z-score", "setting": "[17]", "value": "0.378 (inactive)"}, {"measurement": "z-score", "setting": "[18]", "value": "-0.186 (inactive)"}, {"measurement": "z-score", "setting": "[19]", "value": -0.577}, {"measurement": "composite z-score", "setting": "[20]", "value": 0.286}]}
{"smiles": "COc1ccc(C(O)C2C=CC3C(=O)N(c4ccccc4)C(=O)C3N2Nc2ccc(C#N)cc2)cc1OCc1ccccc1", "note": "(stereo not given)", "values": [{"measurement": "z-score", "setting": "[1]", "value": 0.233}, {"measurement": "z-score", "setting": "[2]", "value": -0.735}, {"measurement": "z-score", "setting": "[3]", "value": 0.753}, {"measurement": "z-score", "setting": "[4]", "value": 0.333}, {"measurement": "z-score", "setting": "[5]", "value": -0.692}, {"measurement": "z-score", "setting": "[6]", "value": -0.974}, {"measurement": "z-score", "setting": "[7]", "value": "-1.14 (inactive)"}, {"measurement": "z-score", "setting": "[8]", "value": -0.137}, {"measurement": "z-score", "setting": "[9]", "value": -0.222}, {"measurement": "z-score", "setting": "[10]", "value": "0.141 (inactive)"}, {"measurement": "z-score", "setting": "[11]", "value": -1.74}, {"measurement": "z-score", "setting": "[12]", "value": "0.0151 (inactive)"}, {"measurement": "z-score", "setting": "[13]", "value": "-0.829 (inactive)"}, {"measurement": "composite z-score", "setting": "[14]", "value": "0.94 (inactive)"}, {"measurement": "z-score", "setting": "[15]", "value": "1.45 (inactive)"}, {"measurement": "z-score", "setting": "[16]", "value": "-0.396 (inactive)"}, {"measurement": "z-score", "setting": "[17]", "value": "-0.933 (inactive)"}, {"measurement": "z-score", "setting": "[18]", "value": "-0.0725 (inactive)"}, {"measurement": "z-score", "setting": "[19]", "value": -0.756}, {"measurement": "composite z-score", "setting": "[20]", "value": 0.44}]}
{"smiles": "C=C(COC)C(=O)CC[C@H](OC(=O)c1cccnc1)c1ccc(OCCO)cc1", "values": [{"measurement": "z-score", "setting": "[1]", "value": 0.369}, {"measurement": "z-score", "setting": "[2]", "value": 0.0993}, {"measurement": "z-score", "setting": "[3]", "value": 0.143}, {"measurement": "z-score", "setting": "[4]", "value": -1.93}, {"measurement": "z-score", "setting": "[5]", "value": -0.418}, {"measurement": "z-score", "setting": "[6]", "value": -1.02}, {"measurement": "z-score", "setting": "[7]", "value": "-0.351 (inactive)"}, {"measurement": "z-score", "setting": "[8]", "value": 0.878}, {"measurement": "z-score", "setting": "[9]", "value": -0.0164}, {"measurement": "z-score", "setting": "[10]", "value": "-0.552 (inactive)"}, {"measurement": "z-score", "setting": "[11]", "value": -0.974}, {"measurement": "z-score", "setting": "[12]", "value": "-3.4 (inactive)"}, {"measurement": "z-score", "setting": "[13]", "value": "-0.443 (inactive)"}, {"measurement": "composite z-score", "setting": "[14]", "value": "-2.45 (inactive)"}, {"measurement": "z-score", "setting": "[15]", "value": "-0.0342 (inactive)"}, {"measurement": "z-score", "setting": "[16]", "value": "1.29 (inactive)"}, {"measurement": "z-score", "setting": "[17]", "value": "-0.768 (inactive)"}, {"measurement": "z-score", "setting": "[18]", "value": "-0.8 (inactive)"}, {"measurement": "z-score", "setting": "[19]", "value": -0.776}, {"measurement": "composite z-score", "setting": "[20]", "value": -0.0013}]}
{"smiles": "CC(C)C(=C=CC[C@H](O)c1ccccc1OCCO)C[C@H](O)c1cc(Cl)cc(Cl)c1O", "values": [{"measurement": "z-score", "setting": "[1]", "value": 0.884}, {"measurement": "z-score", "setting": "[2]", "value": 0.271}, {"measurement": "z-score", "setting": "[3]", "value": 0.601}, {"measurement": "z-score", "setting": "[4]", "value": -3.42}, {"measurement": "z-score", "setting": "[5]", "value": -3.2}, {"measurement": "z-score", "setting": "[6]", "value": -1.1}, {"measurement": "z-score", "setting": "[7]", "value": "0.427 (inactive)"}, {"measurement": "z-score", "setting": "[8]", "value": -0.788}, {"measurement": "z-score", "setting": "[9]", "value": -1.07}, {"measurement": "z-score", "setting": "[10]", "value": "-0.0216 (inactive)"}, {"measurement": "z-score", "setting": "[11]", "value": 0.271}, {"measurement": "z-score", "setting": "[12]", "value": "-5.59 (inactive)"}, {"measurement": "z-score", "setting": "[13]", "value": "-0.702 (inactive)"}, {"measurement": "composite z-score", "setting": "[14]", "value": "-2 (inactive)"}, {"measurement": "z-score", "setting": "[15]", "value": "0.731 (inactive)"}, {"measurement": "z-score", "setting": "[16]", "value": "-0.17 (inactive)"}, {"measurement": "z-score", "setting": "[17]", "value": "0.215 (inactive)"}, {"measurement": "z-score", "setting": "[18]", "value": "-0.0849 (inactive)"}, {"measurement": "z-score", "setting": "[19]", "value": -0.628}, {"measurement": "composite z-score", "setting": "[20]", "value": -0.0448}]}
{"smiles": "COC(=O)[C@@]1(Cc2ccc(F)cc2)[C@H]2c3cc(C(=O)N(C)C)n(C)c3C[C@H]2CN1C(=O)c1ccccc1", "values": [{"measurement": "z-score", "setting": "[1]", "value": 0.888}, {"measurement": "z-score", "setting": "[2]", "value": -0.0909}, {"measurement": "z-score", "setting": "[3]", "value": -0.408}, {"measurement": "z-score", "setting": "[4]", "value": -0.364}, {"measurement": "z-score", "setting": "[5]", "value": -0.119}, {"measurement": "z-score", "setting": "[6]", "value": 0.216}, {"measurement": "z-score", "setting": "[7]", "value": "-0.574 (inactive)"}, {"measurement": "z-score", "setting": "[8]", "value": -0.325}, {"measurement": "z-score", "setting": "[9]", "value": -0.481}, {"measurement": "z-score", "setting": "[10]", "value": "-0.452 (inactive)"}, {"measurement": "z-score", "setting": "[11]", "value": -0.476}, {"measurement": "z-score", "setting": "[12]", "value": "0.109 (inactive)"}, {"measurement": "z-score", "setting": "[13]", "value": "-0.911 (inactive)"}, {"measurement": "composite z-score", "setting": "[14]", "value": "0.0197 (inactive)"}, {"measurement": "z-score", "setting": "[15]", "value": "0.026 (inactive)"}, {"measurement": "z-score", "setting": "[16]", "value": "0.626 (inactive)"}, {"measurement": "z-score", "setting": "[17]", "value": "-0.657 (inactive)"}, {"measurement": "z-score", "setting": "[18]", "value": "-0.705 (inactive)"}, {"measurement": "z-score", "setting": "[19]", "value": -0.521}, {"measurement": "composite z-score", "setting": "[20]", "value": 0.147}]}
